{"source": "PubChem BioAssay (NCATS)", "note": "Unmarked numbers belong to inactive results. Active and inactive are the calls of the source. The call rests on the fitted dose curve; in most records, active means well fitted inhibition curve with a large enough effect; inconclusive means small, poorly fitted or top-dose-only effect; inactive means flat fitted curve, though single readings scatter. Potency means the concentration at half of the fitted maximal effect.", "data": [{"biological_target": "DNA polymerase III PolC-type (Bacillus subtilis (strain 168)) (UniProt P13267)", "sequence (P13267 whole entry, looked up)": "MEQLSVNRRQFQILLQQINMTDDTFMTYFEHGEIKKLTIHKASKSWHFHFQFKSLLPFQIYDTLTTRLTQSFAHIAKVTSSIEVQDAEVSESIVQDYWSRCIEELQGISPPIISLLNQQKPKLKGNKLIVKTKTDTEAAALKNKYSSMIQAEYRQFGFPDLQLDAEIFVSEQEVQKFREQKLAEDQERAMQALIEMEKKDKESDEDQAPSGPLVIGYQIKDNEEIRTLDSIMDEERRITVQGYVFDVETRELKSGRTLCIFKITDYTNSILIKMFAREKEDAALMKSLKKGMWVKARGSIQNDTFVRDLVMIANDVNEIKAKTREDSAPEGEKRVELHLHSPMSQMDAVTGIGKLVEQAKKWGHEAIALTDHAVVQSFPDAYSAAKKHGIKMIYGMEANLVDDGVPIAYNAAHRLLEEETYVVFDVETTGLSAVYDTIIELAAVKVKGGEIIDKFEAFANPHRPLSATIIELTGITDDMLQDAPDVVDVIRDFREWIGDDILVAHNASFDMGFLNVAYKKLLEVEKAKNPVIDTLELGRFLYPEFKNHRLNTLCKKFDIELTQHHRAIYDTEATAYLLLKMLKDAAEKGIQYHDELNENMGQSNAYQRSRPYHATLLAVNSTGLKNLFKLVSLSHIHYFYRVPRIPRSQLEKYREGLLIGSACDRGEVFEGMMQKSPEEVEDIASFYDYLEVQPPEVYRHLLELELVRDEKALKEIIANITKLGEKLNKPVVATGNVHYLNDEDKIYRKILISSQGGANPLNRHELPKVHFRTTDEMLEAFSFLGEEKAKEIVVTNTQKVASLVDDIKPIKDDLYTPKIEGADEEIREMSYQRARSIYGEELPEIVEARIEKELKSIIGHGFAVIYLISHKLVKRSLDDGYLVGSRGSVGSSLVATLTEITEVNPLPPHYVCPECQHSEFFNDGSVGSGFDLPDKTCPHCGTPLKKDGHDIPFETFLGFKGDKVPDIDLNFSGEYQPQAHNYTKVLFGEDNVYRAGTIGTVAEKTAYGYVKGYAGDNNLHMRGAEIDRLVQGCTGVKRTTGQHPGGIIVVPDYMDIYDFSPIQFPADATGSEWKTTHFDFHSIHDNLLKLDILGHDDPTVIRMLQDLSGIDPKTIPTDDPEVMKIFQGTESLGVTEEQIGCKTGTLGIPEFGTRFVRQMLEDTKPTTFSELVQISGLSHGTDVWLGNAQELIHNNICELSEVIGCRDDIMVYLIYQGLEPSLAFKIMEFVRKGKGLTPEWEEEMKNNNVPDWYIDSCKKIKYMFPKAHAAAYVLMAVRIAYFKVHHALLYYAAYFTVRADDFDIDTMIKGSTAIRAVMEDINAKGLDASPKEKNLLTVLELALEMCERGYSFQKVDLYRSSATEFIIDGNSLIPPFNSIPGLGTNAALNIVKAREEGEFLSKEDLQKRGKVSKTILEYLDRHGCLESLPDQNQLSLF", "assay": "qHTS Validation Assay for the Inhibitors of DNA Replication in Gram-Positive Bacteria (AID 485295);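 on activity change, negative = inhibition: reconstituted holoenzyme with PolC plus beta clamp SSB and primase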", "conditions": "Gram-positive bacterial DNA replication assay; series mostly up to 57.1 µM; activity change, negative = inhibition: at the top concentration", "experimental": "B Subtilis DNA polymerase III holoenzyme complex was assayed for DNA production by fluorescent detection of the double-stranded DNA product with PicoGreen dye. The holoenzyme complex was reconstituted from the following purified protein components: DNA Polymerase III, beta subunit processivity factor, SSB single-stranded DNA binding protein, and Primase. Single-stranded, circular M13Gori was used as a substrate with dNTPs and NTPs also supplied to the substrate reagent. Compounds from the NCGC collection were incubated with the holoenzyme mixture for […] at room temperature to allow binding to occur, and then the reaction was started by the addition of substrate. After 30 min incubation at room temperature, PicoGreen solution containing EDTA was added to stop the reaction and to visualize the double-stranded DNA produced. Reaction progress was measured in a ViewLux CCD imager in fluorescence intensity mode by using 480 nm excitation and 540 nm emission filter set.\n1. Thaw screening compounds.\n2. Label assay plates. Prepare pipette tips, reagent reservoirs, buffers and controls.\n1. Thaw Enzymes, DNA template, Nucleotides and PicoGreen dye concentrate. Thawed enzymes are stable on ice for ~1\nweek. Other thawed components are stable indefinitely.\n2. Prepare sufficient quantities of Enzyme, Substrate and PicoGreen Quench mixes (according to Table II). For the number of\ncompound plates being screened.\n3. Ensure that the tip wash station reservoirs have clean water and turn on recirculating chiller so that the chilled deck position\n1. Load 2 uL of EDTA controls (250 mM, Background, 100 % inhibition) and 2 uL of DMSO controls (Negative control, 0%\ninhibition) in the screening plates (flat-bottomed black 384-well polypropylene, Greiner Bio-one).\n2. Place Enzyme mix reservoir on the chiller position of the liquid handler deck. Make sure that chiller will maintain\ntemperature of Enzyme mix at 4degC. Substrate mix and PicoGreen Quench can be stored at room temp.\n3. Program liquid handling robotics to dispense 18 uL of Enzyme mix into assay plates. Wash tips.\n4. Aspirate and dispense 2 uL of compound from compound plates, mix and Incubate at room temperature for 10 minutes.\n5. Aspirate 5 ul of Substrate mix, dispense into assay plates and mix by pipetting. Wash tips.\n6. Incubate at room temperature (21 +/- 1 deg C) for 20 minutes.\n7. Quench reactions by addition of 25 uL PicoGreen Quench mix and mix by pipetting (using HTS robotics or bulk reagent\ndispenser such as a Multidrop or uFill). Keep plates in the dark or stacked until ready to read fluorescence.\n8. Read fluorescence intensity of plates on plate reader using \"Fluorescein (Ex 485 nm/ Em 535 nm, 0.1s)\" setting.", "units": {"activity change, negative = inhibition": "%"}, "values": [{"smiles": "CN1C[C@H](CNC(=O)OCc2ccccc2)C[C@@H]2c3cccc4c3c(cn4C)C[C@H]21", "activity change, negative = inhibition": -0.962}, {"smiles": "CC(O)(CS(=O)(=O)c1ccc(F)cc1)C(=O)Nc1ccc(C#N)c(C(F)(F)F)c1", "note": "(centres undefined)", "activity change, negative = inhibition": -1.81}, {"smiles": "Cc1ncc(CNC(=O)N(CCCl)N=O)c(N)n1", "activity change, negative = inhibition": -2.54}, {"smiles": "O=C1NCN(c2ccccc2)C12CCN(CC1COc3ccccc3O1)CC2", "note": "(centres undefined)", "activity change, negative = inhibition": -0.742}, {"smiles": "COC[C@H]1OC(=O)c2coc3c2[C@@]1(C)C1=C(C3=O)C2CCC(=O)[C@@]2(C)C[C@H]1OC(C)=O", "note": "(some centres undefined)", "activity change, negative = inhibition": 3.61}, {"smiles": "Cc1cccc(C)c1NC(=O)CN1CCCC1=O", "activity change, negative = inhibition": 5.01}, {"smiles": "c1ccc(C2CC2)c(OCC2=NCCN2)c1", "activity change, negative = inhibition": 5.02}, {"smiles": "CCC1(C2=NCCN2)Cc2ccccc2O1", "note": "(centres undefined)", "activity change, negative = inhibition": 1.95}, {"smiles": "CNCC(O)c1ccc(O)cc1", "note": "(centres undefined)", "activity change, negative = inhibition": -0.339}, {"smiles": "CC(CCc1ccccc1)NC(C)C(O)c1ccc(O)cc1", "note": "(centres undefined)", "activity change, negative = inhibition": -2.71}, {"smiles": "Cc1cc2c(C(C)C)c(O)c(O)c(C=O)c2c(O)c1-c1c(C)cc2c(C(C)C)c(O)c(O)c(C=O)c2c1O", "Potency": "10.6 µM (active)"}, {"smiles": "Fc1ccc(C(OCCN2CCN(CCCc3ccccc3)CC2)c2ccc(F)cc2)cc1", "activity change, negative = inhibition": -20.1}, {"smiles": "NCC(O)c1ccc(O)cc1", "note": "(centres undefined)", "activity change, negative = inhibition": 5.14}, {"smiles": "NCC(CC(=O)O)c1ccc(Cl)cc1", "note": "(centres undefined)", "activity change, negative = inhibition": -1.47}, {"smiles": "C[C@@H]1O[C@@H](O[C@H]2C[C@@H](O)[C@]3(CO)[C@H]4[C@H](O)C[C@]5(C)[C@@H](C6=CC(=O)OC6)CC[C@]5(O)[C@@H]4CC[C@]3(O)C2)[C@H](O)[C@H](O)[C@H]1O", "activity change, negative = inhibition": -1.44}, {"smiles": "CC[C@@H](CO)NC(=O)[C@@H]1C=C2c3cccc4c3c(cn4C)C[C@H]2N(C)C1", "Potency": "16.8 µM (active)"}, {"smiles": "CCCN1CCC[C@@H]2Cc3nc(N)ncc3C[C@H]21", "activity change, negative = inhibition": -0.405}, {"smiles": "CCCN1CCC[C@@H]2Cc3[nH]ncc3C[C@H]21", "Potency": "inactive"}, {"smiles": "CC(C)=CCOc1c2occc2cc2ccc(=O)oc12", "activity change, negative = inhibition": -2.14}, {"smiles": "O=c1[nH]c2ccccc2n1CCCN1CCC(n2c(=O)[nH]c3cc(Cl)ccc32)CC1", "activity change, negative = inhibition": -1.89}, {"smiles": "N#CC(C#N)=Cc1ccc(O)c(O)c1", "activity change, negative = inhibition": -0.71}, {"smiles": "NCC1(CC(=O)O)CCCCC1", "activity change, negative = inhibition": 2.77}, {"smiles": "CC(=O)[C@H]1CC[C@H]2[C@@H]3CC[C@H]4C[C@H](O)CC[C@]4(C)[C@H]3C(=O)C[C@]12C", "activity change, negative = inhibition": 3.48}, {"smiles": "Cc1cccc(C)c1NC1=NCCCS1", "activity change, negative = inhibition": 2.98}, {"smiles": "COc1ccc(C(CN(C)C)C2(O)CCCCC2)cc1", "note": "(centres undefined)", "activity change, negative = inhibition": 3.45}, {"smiles": "Cc1ccc(S(=O)(=O)N[C@@H](CCCCN)C(=O)CCl)cc1", "activity change, negative = inhibition": 3.01}, {"smiles": "c1ccc2c(c1)OCC(C1=NCCN1)O2", "note": "(centres undefined)", "activity change, negative = inhibition": -2.63}, {"smiles": "Nc1ccncc1", "activity change, negative = inhibition": -0.545}, {"smiles": "COc1ccccc1N1CCNCC1", "activity change, negative = inhibition": -0.501}, {"smiles": "C=C(C)[C@H]1Cc2c(ccc3c2O[C@@H]2COc4cc(OC)c(OC)cc4[C@@H]2C3=O)O1", "activity change, negative = inhibition": -5.81}, {"smiles": "O=c1c(O)c(-c2ccc(O)c(O)c2)oc2cc(O)cc(O)c12", "Potency": "10.6 µM (active)"}, {"smiles": "CCCC(C)(COC(N)=O)COC(=O)NC(C)C", "note": "(centres undefined)", "activity change, negative = inhibition": -6.92}, {"smiles": "NN=C(N)N", "Potency": "inactive"}, {"smiles": "CC(=O)[C@H]1CC[C@H]2[C@@H]3CC[C@H]4C[C@](C)(O)CC[C@]4(C)[C@H]3CC[C@]12C", "activity change, negative = inhibition": 3.49}]}]}
